RMI FANCM FP – RMI-FANCM interaction inhibition | Fluorescence polarization, RMI core complex with F-MM2 peptide; hits give low values | FP signal (polarization) at 33 µM | 0.58% of 70,000 active; in the data active = FP signal below about 40
Each line names hits and unclear results; the compound was inactive in the other large screens; ! = repeats disagree. The entries come from a sample that favours hits as a whole.

COc1ccc(C)cc1S(=O)(=O)N1CCCC(c2nnc(COc3ccccc3)o2)C1 (stereo unspecified)	none
COCCn1c(C)cc(C(=O)CSc2ncnc3sc4c(c23)CCCC4)c1C	none
Cc1cc[n+](-c2[nH]c(=O)sc2/C=N\NC(=O)c2ccccc2[O-])cc1	RMI FANCM FP 1
Cc1ccc(/C=N\NC(=O)c2cc([N+](=O)[O-])cc([N+](=O)[O-])c2)cc1	none
O=C(c1ccc(N2C(=O)CCC2=O)cc1)N1CCc2ccccc2C1	none
Brc1ccc(-c2ccc(Br)s2)s1	none
COc1ccc(Nc2nc3ccccc3nc2NS(=O)(=O)c2ccc(NC(C)=O)cc2)cc1	RMI FANCM FP 7!
O=[N+]([O-])c1ccc(Sc2ccccc2)c(Cl)c1	none
O=C1c2cccc3cc([N+](=O)[O-])cc(c23)C(=O)N1CCCN1CCOCC1	RMI FANCM FP 17
Cc1cc(C)cc(-n2[nH]nnc2=S)c1	none
CC(=C\c1ccccc1)/C=C1/SC(=Nc2ccc(F)cc2)NC1=O	none
Cc1c(C(=O)NCc2nnc(SCC(=O)N3CCCC3)o2)cccc1[N+](=O)[O-]	none
O=C(NCCCn1nc(-c2ccncc2)ccc1=O)Nc1ccc(C(F)(F)F)cc1	none
O=C(CSc1ccc(-c2ccc(-n3cccn3)cc2)nn1)Nc1ccc(F)c(F)c1	none
CCOC(=O)N1CCN(C(=O)CSc2nc3c(c(=O)n2-c2ccc(OCC)cc2)SCC3)CC1	none
NS(=O)(=O)c1ccc(N=Cc2cc(Br)ccc2O)cc1	none
CCC(=O)Nc1ccc(SCC(=O)N2CCN(c3ccccc3)CC2)nn1	none
CCN1CCCc2cc(CCNC(=O)C(=O)NCCOC)ccc21	RMI FANCM FP 13
Fc1ccc2nc(NCc3cccnc3)sc2c1	none
O=C(O)CCn1cnc2c(cnn2-c2ccc(F)cc2)c1=O	none
NC(=O)N1c2ccccc2CC(=O)c2ccccc21	RMI FANCM FP -8!
N#Cc1c(N)sc(=S)c2c1CCCC2	RMI FANCM FP 7
Cn1c(Cc2nc(-c3cnccn3)no2)n[nH]c1=S	none
CCC(=O)c1ccc(-c2ccccc2F)cc1	none
O=C(CSc1ccc([N+](=O)[O-])cc1[N+](=O)[O-])Nc1cccc(C(F)(F)F)c1	RMI FANCM FP 14
O=C(NCCNC(=O)c1cccc(C(F)(F)F)c1)c1ccc(NC(=O)C2CC2)cc1	none
COc1ccc(CC(=O)Nc2c(C)nc3sc(C)c(C)n3c2=O)cc1OC	none
Cc1cc(-c2nnc(NC(=O)Cc3ccc(S(C)(=O)=O)cc3)o2)n(C)n1	none
Cc1nn(S(=O)(=O)c2c(C(C)C)cc(C(C)C)cc2C(C)C)c(C)c1Sc1ccc(Cl)cc1	none
CN(C)c1ccc(/C=C/c2ccccc2)cc1	none
Cn1c(SCC(=O)NCc2ccccc2)nc2c(-c3ccccc3)c[nH]c2c1=O	none
COC(=O)/C(C#N)=C(\C#N)c1ccc(Br)o1	RMI FANCM FP 26
CC(C)(C)NC[C@H](O)COc1cccc2c1CCCC2=O	none
Cc1ccc(C=Nc2ccc(S(N)(=O)=O)cc2)o1	none
COc1cccc2cc(-c3nnc(NC(=O)c4cc(Cl)ccc4Cl)o3)oc12	none
C#CCn1c(=NC(=O)c2ccn(C)n2)sc2cc(S(N)(=O)=O)ccc21	none
O=C(Nc1ccc(S(=O)(=O)Nc2ncccn2)cc1)c1cnc2n(c1=O)CCS2	RMI FANCM FP 20
CN(C)c1ccc(/C=C/c2ccncc2)cc1	RMI FANCM FP 25
O=C1/C(=C\c2ccco2)SC(=S)N1CCS(=O)(=O)O	none
COc1cc2nc(NC(=O)/C=C/c3ccccc3Cl)sc2cc1OC	none
COc1ccc(OC)c2sc(N(CCN3CCOCC3)C(=O)c3ccno3)nc12	none
Cc1ccccc1-c1ccc(N2CCN(C(=O)c3ccccc3)CC2)nn1	none
O=C(C1CCN(c2ncnc3c2sc2ncccc23)CC1)N1CCN(c2ccc(Cl)cc2)CC1	none
O=C(CSc1nc2c([nH]c3ccccc32)c(=O)n1-c1ccc([N+](=O)[O-])cc1)N1CCc2ccccc21	none
O=C(NCc1ccc2c(c1)OCO2)c1cc(-c2ccccc2)n(C2CCS(=O)(=O)C2)n1 (stereo unspecified)	none
O=C(Oc1cc(O)cc2c1C[C@@H](OC(=O)c1cc(O)c(O)c(O)c1)[C@@H](c1ccc(O)c(O)c1)O2)c1cc(O)c(O)c(O)c1	none
O=C(Cc1csc(NC(=O)Nc2ccccc2)n1)Nc1ccccc1Oc1ccccc1	none
CC(=O)Nc1ccc2c(c1)N(C)C(=O)C(C)(C)CO2	none
c1ccc(-c2csc3ncnc(N4CCNCC4)c23)cc1	none
COC(=O)c1sc(-c2ccccc2)cc1NC(=O)c1ccccc1Cl	none
O=C1NC(=Nc2ccccc2)S/C1=C/C=C/c1ccco1	RMI FANCM FP 27
N/C(=N\OC(=O)Nc1cccc(C(F)(F)F)c1)c1ccno1	none
O=C1Cc2ccccc2C1=C1Cc2ccccc2C1	none
COC(=O)c1sc(-c2ccccc2)cc1NC(=O)c1cc2c(ccc3ccccc32)oc1=O	RMI FANCM FP 31
O=C(Nc1nc(-c2ccc3c(c2)OCCO3)cs1)c1ccc2ncsc2c1	none
C=CCN1C(=O)C(C)(C)COc2cc(NC(=O)c3cccs3)ccc21	none
NS(=O)(=O)c1ccc(NC(=O)CSc2nnc(-c3ccco3)n2-c2ccccc2)cc1	none
CC(=O)Nc1ccc(NC(=O)CSc2ccc(S(=O)(=O)C(F)(F)F)cc2[N+](=O)[O-])cc1	none
NC(=O)Nc1ccc(F)cc1F	none
O=C(OC[C@H]1O[C@H](OC(=O)c2cc(O)c(O)c(OC(=O)c3cc(O)c(O)c(O)c3)c2)[C@H](OC(=O)c2cc(O)c(O)c(OC(=O)c3cc(O)c(O)c(O)c3)c2)[C@@H](OC(=O)c2cc(O)c(O)c(OC(=O)c3cc(O)c(O)c(O)c3)c2)[C@@H]1OC(=O)c1cc(O)c(O)c(OC(=O)c2cc(O)c(O)c(O)c2)c1)c1cc(O)c(O)c(OC(=O)c2cc(O)c(O)c(O)c2)c1	RMI FANCM FP 29
C(/C=C/c1ccn[nH]1)=C\c1ccccc1	none
CC(=O)Nc1ccc(OC(=O)N2c3ccccc3Sc3ccccc32)cc1	none
NC(=O)c1ccsc1NC(=O)c1cc(-c2ccccc2)nc2ccccc12	none
Cc1cc(-c2nnc(NC(=O)c3cc(Cl)sc3Cl)o2)n(C)n1	none
Cc1c(O)ccc2c(CN3CCCCC3)cc(=O)oc12	RMI FANCM FP 18
Cc1ccccc1C(=O)N/N=C\c1ccc(OC(=O)c2ccccc2)cc1	none
CCNc1nc(SCC(=O)NC(=O)NCc2ccccc2)nc2sc3c(c12)CCN(C)C3	none
O=S(=O)(NCCn1ncc2c(N3CCCC3)ncnc21)c1ccc(F)cc1	none
COC(=O)c1sc(-c2ccccc2)cc1NC(=O)c1ccccc1I	none
CC(=O)OC1C([N+]2(C)CCCCC2)C[C@H]2C3CC[C@H]4C[C@H](OC(C)=O)C([N+]5(C)CCCCC5)CC4(C)[C@H]3CCC12C (stereo partly specified)	RMI FANCM FP -9
COc1ccc(CCNC(=O)CSc2ncnc3[nH]ncc23)cc1OC	none
O=C(Nc1ccncc1NC(=O)c1ccc(S(=O)(=O)N2CCCCC2)cc1)c1ccc(S(=O)(=O)N2CCCCC2)cc1	none
CCOCCCN1COc2ccc3c(=O)c(-c4ccc(Cl)cc4)coc3c2C1	none
O=C(Nc1ccc(C(F)(F)F)cc1)C(=O)NC1CCCCCC1	none
CC(=O)N1CCc2c(sc(N)c2C(N)=O)C1	none
COc1cc(/C=C\C(=O)NCCn2ncc3c(=O)n(Cc4cccc(C)c4)cnc32)cc(OC)c1OC	none
COC(=O)N1CCc2c(sc(NC(=O)c3ccc4ncsc4c3)c2C(N)=O)C1	none
COc1ccc(-c2ccc(N3CCC(C(=O)Nc4ccncc4)CC3)nn2)cc1	none
CC(C)Oc1ccc(C(=O)NCC(c2cccn2C)N2CCCC2)cc1 (stereo unspecified)	none
CCOC(=O)c1c(NC(=O)c2ccc3ncsc3c2)sc2c1CCN(C(=O)OCC)C2	RMI FANCM FP -5
Cc1c(C)c2c(c(C)c1O)CCC(C)(C(=O)O)O2 (stereo unspecified)	RMI FANCM FP 1
COc1ccc(-c2noc(CSc3nc4ccsc4c(=O)n3C)n2)cc1	none

Screening data: PubChem BioAssay, Small Molecule Screening Facility, UW Madison
